Experiment [1] in a line: Nuclear factor erythroid 2-related factor 2/antioxidant responsive element (Nrf2/ARE) small molecule agonists: qHTS cell viability counter screen in human keratinocytes (AID 1919968; active = well fitted curve in the direction sought with a large enough effect in the repeat runs; an effect the other way counts as inactive or inconclusive; note: nearly all actives have a fitted effect of over 55% in size). The procedure, abridged: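 Seed 1,500 KeratinoSens cells per well, then incubate 5 h at 37 C/5% CO2. Add compounds in DMSO and incubate 23 h. Add CellTiter-Fluor, wait 1 h and read fluorescence.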

A short description of experiment [2]: Nuclear factor erythroid 2-related factor 2/antioxidant responsive element (Nrf2/ARE) small molecule agonists: luciferase reporter gene qHTS assay in human keratinocytes (AID 1919969). Note: nearly all actives have a fitted effect of over 35% in size. Note: potency is the fitted concentration of half-maximal effect. Background: In a reporter assay the amount or activity of a reporter protein is the signal.
For experiment [3], the target named is Gonadotropin-releasing hormone receptor (Homo sapiens) (UniProt P30968). The experiment is described as follows: Human gonadotropin-releasing hormone receptor (GnRHR) small molecule agonists, calcium flux assay in GnRHR-HEK293 cells (AID 1920063). Note: nearly all actives have a fitted effect of over 35% in size. The procedure, abridged: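 Cells: HEK293 stably expressing human GnRHR. Steps: overnight (18 h) culture, 1 h calcium dye loading at 37 C, compound addition, kinetic fluorescence read at 480/540 nm. Each compound tested at 15 concentrations in triplicate.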
Gonadotropin-releasing hormone receptor (Homo sapiens), sequence (P30968 whole entry, looked up): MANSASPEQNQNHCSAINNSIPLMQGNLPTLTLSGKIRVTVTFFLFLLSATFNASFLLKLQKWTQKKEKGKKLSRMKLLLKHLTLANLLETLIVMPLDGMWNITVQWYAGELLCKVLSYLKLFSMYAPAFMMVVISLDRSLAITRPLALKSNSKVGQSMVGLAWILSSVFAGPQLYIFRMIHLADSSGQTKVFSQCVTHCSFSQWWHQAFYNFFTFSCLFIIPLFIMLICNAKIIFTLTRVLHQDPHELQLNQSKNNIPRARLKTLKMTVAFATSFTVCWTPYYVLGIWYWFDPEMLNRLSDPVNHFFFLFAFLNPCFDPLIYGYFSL

Experiment [4] concerns the target KiSS-1 receptor (Homo sapiens) (UniProt Q969F8). The experiment is described as follows: Human kisspeptin (KISS1R) small molecule agonists, calcium flux assay in KISS1R-HEK293 cells (AID 1920064; active = well fitted curve in the direction sought with a large enough effect in the repeat runs; an effect the other way counts as inactive or inconclusive). In a few lines: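 Cells plated and incubated 18 h; dye added, 1 h at 37 C; compounds in DMSO pinned in; signal read at 480/540 nm every second for 3 min. Each compound tested at 15 concentrations in triplicate.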
On the technique in general: A change in cytosolic calcium serves as a functional read-out for many receptors and channels.

Experiment [5] in a line: G protein-coupled receptor (GPCR) small molecule agonists, calcium flux assay: HEK293 wild type cell line counter screen (AID 1920065). The procedure, abridged:
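Counter-screen of the Tox21 10K library for non-specific calcium release: dye-loaded cells received compounds in DMSO and were monitored by kinetic fluorescence (480/540 nm, 3 min). Fifteen concentrations, run in triplicate.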

A short description of experiment [6]: p53 small molecule agonists, cell-based qHTS assay with human liver microsomes: qHTS cell viability counter screen (AID 1963579). Note: nearly all actives have a fitted effect of over 45% in size. In a few lines:
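Metabolic activation used human liver microsomes and NADPH, both 0.5 mg/mL final, over 16 hours at 37 C on p53RE-bla cells (4,000/well). Cytotoxicity measured by CellTiter-Glo luminescence, 30 min at room temperature.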
For orientation: qHTS replaces the single test concentration by a dilution series.

Experiment [7] is described as follows: p53 small molecule agonists, cell-based qHTS assay with rat liver microsomes: qHTS cell viability counter screen (AID 1963580). Note: nearly all actives have a fitted effect of over 45% in size. The procedure, abridged:
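Intracellular ATP, by CellTiter-Glo luminescence, defines viability. HCT-116 p53RE-bla cells, 4,000 per well, were compound-treated in the presence of rat liver microsomes and NADPH for 16 h at 37 C.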

Experiment [8] can be described thus: p53 small molecule agonists, cell-based qHTS assay: qHTS cell viability counter screen (AID 1963581). Note: nearly all actives have a fitted effect of over 45% in size. The procedure, abridged: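 Cells: HCT-116 with p53 response element-driven beta-lactamase. Treatment: 16 h, 37 C, compounds in DMSO. Read: CellTiter-Glo luminescence after 30 min RT.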
For experiment [9], the target named is 5-hydroxytryptamine receptor 2A (Homo sapiens) (UniProt P28223). Nature of the experiment: 5-hydroxytryptamine receptor 2A (HTR2A) small molecule antagonists, cell-based qHTS assay (AID 1963586). Note: nearly all actives have a fitted effect of over 45% in size. In a few lines: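 Antagonist-mode intracellular calcium assay: DOI (4 nM) added after 5 min compound pre-incubation at room temperature to dye-loaded HTR2A-CHO cells. Fluorescence followed for 3 min, sampled every second.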
5-hydroxytryptamine receptor 2A (Homo sapiens), sequence (P28223 whole entry, looked up): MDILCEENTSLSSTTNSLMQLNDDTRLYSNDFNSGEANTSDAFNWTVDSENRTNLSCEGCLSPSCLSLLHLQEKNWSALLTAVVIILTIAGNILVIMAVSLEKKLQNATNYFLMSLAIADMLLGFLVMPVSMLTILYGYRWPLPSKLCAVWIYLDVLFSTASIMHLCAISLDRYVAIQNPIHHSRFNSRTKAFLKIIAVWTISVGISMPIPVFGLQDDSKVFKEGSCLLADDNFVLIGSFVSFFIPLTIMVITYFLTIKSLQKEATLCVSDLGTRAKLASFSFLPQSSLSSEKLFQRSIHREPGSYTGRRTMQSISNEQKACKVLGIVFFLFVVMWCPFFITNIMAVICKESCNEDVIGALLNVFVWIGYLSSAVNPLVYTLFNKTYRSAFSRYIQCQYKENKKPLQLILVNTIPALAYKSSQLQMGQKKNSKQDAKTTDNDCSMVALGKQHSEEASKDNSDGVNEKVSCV

Experiment [10] has the same target. Nature of the experiment: 5-hydroxytryptamine receptor 2A (HTR2A) small molecule agonists, cell-based qHTS assay (AID 1963587). Note: nearly all actives have a fitted effect of over 30% in size. The procedure, abridged: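 Kinetic calcium-flux fluorescence (2 min, 1 sec intervals) after compound addition in agonist mode. HTR2A-CHO cells were cultured 18 h, then dye-loaded 1 h at 37 C.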
In experiment [11] the target is Muscarinic acetylcholine receptor M1 (Homo sapiens) (UniProt P11229). Nature of the experiment: Cholinergic receptor muscarinic 1 (CHRM1) small molecule antagonists, cell-based qHTS assay (AID 1963588). Note: nearly all actives have a fitted effect of over 40% in size. The procedure, abridged:
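CHRM1-CHO calcium-flux assay, antagonist mode. Cells were seeded 18 h, dye-loaded 1 h at 37 C and given compound for 5 min at RT, then acetylcholine was added at 50nM. FDSS fluorescence was read 3 min; 15 concentrations, three runs.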

The target is the same in experiment [12]. Nature of the experiment: Cholinergic receptor muscarinic 1 (CHRM1) small molecule agonists, cell-based qHTS assay (AID 1963589). Note: nearly all actives have a fitted effect of over 35% in size. The procedure, abridged: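 Agonist-mode qHTS in CHO cells stably carrying human muscarinic M1. Intracellular calcium is tracked by fluorescence every second after compound transfer; each compound runs at 15 concentrations in three independent runs.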

A short description of experiment [13]: cAMP Responsive Elements (CRE) small molecule agonists, cell-based qHTS assay (AID 1963590). The procedure, abridged:
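Agonist mode qHTS in CRE-bla HEK 293T cells: compounds dosed from DMSO for 3 h at 37 C/5% CO2, followed by LiveBLAzer B/G FRET substrate for 2 h at room temperature.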

Experiment [14] in a line: cAMP Responsive Elements (CRE) small molecule antagonists, cell-based qHTS assay (AID 1963591; active = well fitted inhibition curve with a large enough effect in the signal ratio in the repeat runs, not every such curve was filed as active; the % refers to the signal ratio). The procedure, abridged: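 Antagonist mode: test compounds are co-incubated with the adenylyl cyclase activator NKH477 (0.25 uM final) on CRE-bla HEK293T cells for 3 h at 37 °C, followed by LiveBLAzer substrate loading.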
The target of experiment [15] is Beta-2 adrenergic receptor (Homo sapiens) (UniProt P07550). The experiment is described as follows: Adrenergic beta2 receptor (ADRB2) small molecule antagonists, cell-based qHTS assay (AID 1963592). Note: series mostly up to about 92 µM; nearly all actives have a fitted effect of over 50% in size. The procedure, abridged: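 Cells (CHO, stable ADRB2 overexpression) incubated 18-20hr at 37C; compounds added from DMSO; agonist mix (1nM isoproterenol, 100uM IBMX, 25uM Ro-20-1724) added; 0.5hr RT; d2-cAMP and anti-cAMP-cryptate added; 1hr RT; 665/615 nm read.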
Beta-2 adrenergic receptor (Homo sapiens), sequence (P07550 whole entry, looked up): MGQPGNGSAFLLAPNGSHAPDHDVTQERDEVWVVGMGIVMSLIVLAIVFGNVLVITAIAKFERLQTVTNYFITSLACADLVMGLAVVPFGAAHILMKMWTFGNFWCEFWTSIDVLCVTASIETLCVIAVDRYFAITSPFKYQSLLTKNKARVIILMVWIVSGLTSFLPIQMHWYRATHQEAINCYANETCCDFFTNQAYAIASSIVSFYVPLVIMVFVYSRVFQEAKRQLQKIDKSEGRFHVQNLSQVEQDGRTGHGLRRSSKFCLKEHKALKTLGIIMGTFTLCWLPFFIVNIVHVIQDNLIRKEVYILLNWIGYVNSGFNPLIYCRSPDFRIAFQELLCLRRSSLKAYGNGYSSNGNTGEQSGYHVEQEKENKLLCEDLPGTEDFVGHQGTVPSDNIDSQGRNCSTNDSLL

Experiment [16] concerns the target D(2) dopamine receptor (Homo sapiens) (UniProt P14416). The experiment is described as follows: Dopamine D2 receptor (DRD2) small molecule agonists, cell-based qHTS assay (AID 1963594). Note: nearly all actives have a fitted effect of over 35% in size. The procedure, abridged: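 cAMP accumulation in DRD2-HEK293 cells measured by HTRF after 1 h detection; compounds added 10 min before NKH477 (200nM […]) forskolin-analogue stimulation, 30 min at room temperature, with Ro20-1724 present at 0.1 mM final.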

Experiment [17] shares this target. The experiment is described as follows: Dopamine D2 receptor (DRD2) small molecule antagonists, cell-based qHTS assay (AID 1963595; active = well fitted inhibition curve with a large enough effect in the signal ratio in the repeat runs, with a control signal flat; the % refers to the signal ratio). In a few lines:
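Stable D2 receptor HEK293 line, 24 h after seeding. Compound preincubated 10 min, then quinpirole (12 nM) with forskolin analogue NKH477 (200 nM), 30 min, room temperature. Detection by time-resolved FRET of cAMP.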

Experiment [18] deals with Beta-2 adrenergic receptor (Homo sapiens) (UniProt P07550). Nature of the experiment: Adrenergic beta2 receptor (ADRB2) small molecule agonists, cell-based qHTS assay (AID 1963593).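 Note: CHO cells stably overexpressing human ADRB2.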 In a few lines:
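CHO cells stably over-expressing ADRB2 were plated overnight at 37C, then dosed with compounds plus a stimulation mix containing 100uM IBMX and 25uM Ro-20-1724 for 0.5hr at room temperature. cAMP was measured by HTRF competition, 1hr.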

From PubChem BioAssay (Tox21) come the findings set out here.

Structures are written as SMILES. Unmarked numbers belong to inactive results. Records with an inconclusive call do not appear. Calls of active or inactive are those of the source. Unless noted, calls come from the whole dose curve.
% is set by controls: 0 for no effect and ±100 for the full control effect.

KiSS-1 receptor (Homo sapiens), sequence (Q969F8 whole entry, looked up): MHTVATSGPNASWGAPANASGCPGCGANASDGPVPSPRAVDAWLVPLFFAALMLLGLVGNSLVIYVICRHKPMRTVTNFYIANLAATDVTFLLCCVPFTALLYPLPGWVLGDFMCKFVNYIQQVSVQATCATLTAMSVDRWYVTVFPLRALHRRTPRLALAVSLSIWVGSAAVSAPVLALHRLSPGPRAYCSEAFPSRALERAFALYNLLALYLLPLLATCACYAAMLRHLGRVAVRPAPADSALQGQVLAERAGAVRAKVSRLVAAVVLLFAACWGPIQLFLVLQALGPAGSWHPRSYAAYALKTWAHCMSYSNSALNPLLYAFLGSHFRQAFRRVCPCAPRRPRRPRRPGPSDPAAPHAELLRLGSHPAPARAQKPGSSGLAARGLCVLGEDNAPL
Muscarinic acetylcholine receptor M1 (Homo sapiens), sequence (P11229 whole entry, looked up): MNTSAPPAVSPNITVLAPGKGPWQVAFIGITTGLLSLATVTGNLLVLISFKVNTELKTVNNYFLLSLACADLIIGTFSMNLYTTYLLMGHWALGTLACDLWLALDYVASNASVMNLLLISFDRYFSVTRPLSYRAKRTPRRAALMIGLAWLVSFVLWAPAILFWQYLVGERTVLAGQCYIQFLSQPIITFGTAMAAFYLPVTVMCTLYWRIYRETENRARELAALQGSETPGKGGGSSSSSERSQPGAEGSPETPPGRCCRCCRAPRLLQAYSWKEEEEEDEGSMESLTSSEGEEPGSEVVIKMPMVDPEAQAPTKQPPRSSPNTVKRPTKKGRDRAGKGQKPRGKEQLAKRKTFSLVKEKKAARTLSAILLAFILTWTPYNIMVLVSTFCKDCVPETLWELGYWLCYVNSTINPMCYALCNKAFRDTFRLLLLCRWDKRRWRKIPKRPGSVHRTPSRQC
D(2) dopamine receptor (Homo sapiens), sequence (P14416 whole entry, looked up): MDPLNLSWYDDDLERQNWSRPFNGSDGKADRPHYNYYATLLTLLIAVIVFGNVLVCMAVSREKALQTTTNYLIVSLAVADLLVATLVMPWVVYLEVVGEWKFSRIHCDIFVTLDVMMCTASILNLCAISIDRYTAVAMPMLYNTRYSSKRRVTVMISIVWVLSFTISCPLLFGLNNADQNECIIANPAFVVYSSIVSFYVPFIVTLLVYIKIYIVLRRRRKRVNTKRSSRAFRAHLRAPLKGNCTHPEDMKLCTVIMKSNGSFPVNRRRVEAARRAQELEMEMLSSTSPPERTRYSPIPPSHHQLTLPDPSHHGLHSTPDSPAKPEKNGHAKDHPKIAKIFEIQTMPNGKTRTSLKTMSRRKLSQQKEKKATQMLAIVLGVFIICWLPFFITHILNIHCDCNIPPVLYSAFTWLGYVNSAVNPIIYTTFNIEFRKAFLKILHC

As for `Cc1cccc(C)c1NC1=NCCCS1`, the Potency entry in [1], in experiment [2], in experiment [3], in experiment [4], in experiment [5] and in [6] was “inactive” each time. Also, the Potency result in [7], in experiment [8], in experiment [9], in experiment [10], in [11] and in [12] was “inactive” in each case. The Potency entry in experiment [13], in [14], in experiment [15], in [16] and in [17] was “inactive” each time.
Take `Oc1c(Cl)cccc1Cl`: the Potency result in experiment [1], in experiment [2], in [3], in experiment [4], in experiment [5] and in experiment [6] was “inactive” each time. Also, the Potency entry in experiment [7], in [8], in experiment [9], in [10], in experiment [11] and in experiment [12] was “inactive” throughout. For the same molecule, the Potency result in experiment [13], in [14], in [15], in [18], in experiment [16] and in [17] was “inactive” throughout.
In the case of `CCC(C)Nc1c([N+](=O)[O-])cc(C(C)(C)C)cc1[N+](=O)[O-]` (centres undefined), the Potency result in experiment [1], in experiment [3], in [4], in [5], in [6] and in experiment [7] was “inactive” each time. Besides, the Potency result in experiment [8], in experiment [9], in experiment [10], in experiment [11], in experiment [12] and in [13] was “inactive” each time. Moreover, the Potency entry in experiment [14], in [15], in [16] and in experiment [17] was “inactive” in each case. Moreover, in experiment [2], the Potency is 54.5 µM (active).
With `CC1C(=O)C[C@]2(C(C)C)C[C@H]12` (some centres undefined), the Potency entry in [1], in experiment [2], in experiment [3], in experiment [4], in experiment [5] and in experiment [6] was “inactive” each time. The Potency result in experiment [7], in experiment [8], in [9], in [10], in experiment [11] and in experiment [12] was “inactive” in each case. Further, the Potency result in experiment [13], in experiment [15], in experiment [16] and in experiment [17] was “inactive” each time.
Consider `O=C(NC(O)C(Cl)(Cl)Cl)NC(O)C(Cl)(Cl)Cl` (centres undefined), for which the Potency entry in experiment [1], in [2], in [3], in [4], in experiment [5] and in experiment [6] was “inactive” throughout. The Potency entry in experiment [7], in [8], in experiment [9], in [10], in experiment [11] and in experiment [12] was “inactive” in each case. In addition, the Potency entry in experiment [13], in [14], in experiment [15] and in experiment [17] was “inactive” each time.
Consider `C[N+](C)=CCl`, for which the Potency entry in experiment [1], in experiment [2], in experiment [3], in experiment [4], in experiment [5] and in experiment [6] was “inactive” in each case. The Potency entry in [7], in [8], in [9], in [10], in experiment [11] and in experiment [12] was “inactive” in each case. Also, the Potency entry in [13], in experiment [14], in experiment [15], in experiment [16] and in experiment [17] was “inactive” in each case.
On to `CCOP(=S)(OCC)SCSc1ccc(Cl)cc1`, for which the Potency entry in [1], in [2], in experiment [3], in experiment [4], in experiment [5] and in [6] was “inactive” throughout. The Potency entry in experiment [7], in [8], in [9], in experiment [10], in [11] and in [12] was “inactive” in each case. Moreover, the Potency entry in [13], in experiment [15], in [18], in experiment [16] and in experiment [17] was “inactive” throughout.
For the molecule `Nc1c(Br)cc(Br)c2c1C(=O)c1ccccc1C2=O`, the activity change, negative = cytotoxicity was -10.3% [at 19 µM] in [1], 2.22% [at 13.5 µM] in experiment [6], -8.42% [at 13.5 µM] in [7] and 13.4% [at 13.5 µM] in experiment [8]. For the same molecule, the activity, positive = activation in experiment [2] was 4.98% [at 19 µM]. The activity change in [3] was 1.8% [at 11.8 µM, active compounds read high]. The activation in experiment [4] is 7.67% [at 15.8 µM]; in [5] it was 0.165% [at 11.8 µM]; in experiment [10], -1.81% [at 15.9 µM]; in experiment [12], -0.118% [at 15.8 µM]; in experiment [13] it was -1.39% [at 19 µM]; in [16], -0.116% [at 19 µM]. Further, the values for the activity, negative = inhibition in experiment [9] and in [11] were 6.3% [at 12.7 µM] and -4.93% [at 12.6 µM], respectively. Also, the activity change, negative = inhibition in [15] is 17.4% [at 19 µM]; in experiment [17], 9% [at 18.9 µM].
